The values that follow come from PMC7862700, “An all-to-all approach to the identification of sequence-specific readers for epigenetic DNA modifications on cytosine”.

Holding throughout (test): DAPPL (digital affinity profiling via proximity ligation, sequencing); 10 mM Tris-HCl pH 7.5, 50 mM NaCl, 1 mM DTT, 4% glycerol, room temperature, 30 min; GST-TFs on glutathione beads, 16-mer random dsDNA library, 0.1% formaldehyde crosslink after washing; high values mean tight binding
In one assay the target is T1, FEV (Homo sapiens, UniProt Q99581 1-238).
T1 sequence: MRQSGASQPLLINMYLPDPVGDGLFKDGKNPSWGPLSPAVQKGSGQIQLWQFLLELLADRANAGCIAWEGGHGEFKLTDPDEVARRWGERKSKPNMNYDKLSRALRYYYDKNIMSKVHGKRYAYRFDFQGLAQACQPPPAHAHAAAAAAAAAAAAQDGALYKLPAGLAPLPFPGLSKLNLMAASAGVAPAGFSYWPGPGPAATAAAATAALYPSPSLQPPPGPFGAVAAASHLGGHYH
Conditions: protein: recombinant; tags: N-terminal GST; dsDNA, one strand shown. The method, boiled down: (§1)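 Binding signal is each hexamer's read frequency for a factor divided by its frequency in the tag-only sample. The factors were GST-fused human transcription factors from yeast, captured on glutathione beads, DNA-barcoded and pooled with that sample. Pools were incubated with 200 nmole of a random double-stranded 16-mer DNA library in Tris/NaCl/DTT/glycerol buffer at room temperature for 30 min, then washed, crosslinked with 0.1% formaldehyde, proximity-ligated with BsaI/T4 ligase (1 h, 37 °C), PCR-amplified and sequenced on an Illumina NextSeq500.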

A further assay has as its target ETV5 (Homo sapiens, UniProt P41161 1-510). The conditions noted are these: protein: recombinant; tags: N-terminal GST; dsDNA, one strand shown. The method in brief:
as §1

In another assay the target is HSF1 (Homo sapiens, UniProt Q00613 1-529). The conditions noted are these: protein: recombinant; tags: N-terminal GST; chain copies: 3; dsDNA, one strand shown. The method, boiled down:
as §1

The next assay concerns the target T2, SPIC (Homo sapiens, UniProt Q8N5J4 1-248).
T2 sequence: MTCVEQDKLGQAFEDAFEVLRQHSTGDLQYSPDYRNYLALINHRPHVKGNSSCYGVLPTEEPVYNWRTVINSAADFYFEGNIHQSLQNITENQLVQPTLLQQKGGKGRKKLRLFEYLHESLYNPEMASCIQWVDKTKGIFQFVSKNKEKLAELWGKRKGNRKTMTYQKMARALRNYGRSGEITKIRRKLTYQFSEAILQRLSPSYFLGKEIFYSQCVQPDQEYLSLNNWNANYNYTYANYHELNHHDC
The conditions noted are these: protein: recombinant; tags: N-terminal GST; dsDNA, one strand shown. The method in brief: as §1

A further assay addresses ELF4 (Homo sapiens, UniProt Q99607 1-663). The conditions noted are these: protein: recombinant; tags: N-terminal GST; dsDNA, one strand shown. The method in brief: as §1
A further assay has as its target T3, ELK4 (Homo sapiens, UniProt P28324-2 1-405).
T3 sequence: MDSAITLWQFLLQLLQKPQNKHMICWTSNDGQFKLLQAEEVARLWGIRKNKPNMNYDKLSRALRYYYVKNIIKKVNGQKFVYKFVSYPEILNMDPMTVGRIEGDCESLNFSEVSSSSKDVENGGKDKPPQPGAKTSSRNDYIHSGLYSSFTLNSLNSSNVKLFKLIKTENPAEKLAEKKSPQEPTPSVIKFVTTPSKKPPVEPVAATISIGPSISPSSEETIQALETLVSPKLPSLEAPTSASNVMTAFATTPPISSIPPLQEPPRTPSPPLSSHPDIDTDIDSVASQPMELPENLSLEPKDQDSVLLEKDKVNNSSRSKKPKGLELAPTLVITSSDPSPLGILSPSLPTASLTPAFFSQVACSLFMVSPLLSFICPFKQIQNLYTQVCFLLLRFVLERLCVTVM
The conditions noted are these: protein: recombinant; tags: N-terminal GST; dsDNA, one strand shown. The method, boiled down:
as §1

The target in a further assay is T4, ETV2 (Homo sapiens, UniProt O00321 1-342).
T4 sequence: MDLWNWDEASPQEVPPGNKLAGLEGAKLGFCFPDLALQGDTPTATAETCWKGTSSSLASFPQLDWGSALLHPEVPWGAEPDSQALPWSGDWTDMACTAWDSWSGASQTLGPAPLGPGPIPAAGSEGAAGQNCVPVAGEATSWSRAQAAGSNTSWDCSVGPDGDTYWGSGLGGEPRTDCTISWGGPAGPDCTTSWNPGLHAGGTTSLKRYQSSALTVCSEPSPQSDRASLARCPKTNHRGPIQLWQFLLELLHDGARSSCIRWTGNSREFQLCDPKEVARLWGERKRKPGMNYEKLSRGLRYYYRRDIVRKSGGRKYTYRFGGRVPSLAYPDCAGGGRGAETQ
The conditions noted are these: protein: recombinant; tags: N-terminal GST; dsDNA, one strand shown. The method, boiled down:
as §1

The target of another assay is T5, ELF3 (Homo sapiens, UniProt P78545 1-371).
T5 sequence: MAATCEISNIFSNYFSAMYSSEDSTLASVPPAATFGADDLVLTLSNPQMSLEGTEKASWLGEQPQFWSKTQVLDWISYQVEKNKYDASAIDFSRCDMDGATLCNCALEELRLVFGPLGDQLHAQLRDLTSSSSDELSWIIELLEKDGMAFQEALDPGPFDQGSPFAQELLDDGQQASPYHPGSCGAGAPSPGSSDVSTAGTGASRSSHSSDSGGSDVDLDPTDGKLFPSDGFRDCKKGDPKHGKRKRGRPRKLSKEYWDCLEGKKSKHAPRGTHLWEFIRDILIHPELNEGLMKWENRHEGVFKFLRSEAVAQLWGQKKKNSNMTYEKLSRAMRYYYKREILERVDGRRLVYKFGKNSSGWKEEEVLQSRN
Conditions: protein: recombinant; tags: N-terminal GST; dsDNA, one strand shown. The method, boiled down:
as §1

Another assay addresses CRX (Homo sapiens, UniProt O43186 1-299). The conditions noted are these: protein: recombinant; tags: N-terminal GST; dsDNA, one strand shown. The method, boiled down:
as §1

The next assay has as its target ETV1 (Homo sapiens, UniProt P50549 1-477). The conditions noted are these: protein: recombinant; tags: N-terminal GST; dsDNA, one strand shown. The method in brief:
as §1

The target of a further assay is T6, ERF (Homo sapiens, UniProt P50548 1-548).
T6 sequence: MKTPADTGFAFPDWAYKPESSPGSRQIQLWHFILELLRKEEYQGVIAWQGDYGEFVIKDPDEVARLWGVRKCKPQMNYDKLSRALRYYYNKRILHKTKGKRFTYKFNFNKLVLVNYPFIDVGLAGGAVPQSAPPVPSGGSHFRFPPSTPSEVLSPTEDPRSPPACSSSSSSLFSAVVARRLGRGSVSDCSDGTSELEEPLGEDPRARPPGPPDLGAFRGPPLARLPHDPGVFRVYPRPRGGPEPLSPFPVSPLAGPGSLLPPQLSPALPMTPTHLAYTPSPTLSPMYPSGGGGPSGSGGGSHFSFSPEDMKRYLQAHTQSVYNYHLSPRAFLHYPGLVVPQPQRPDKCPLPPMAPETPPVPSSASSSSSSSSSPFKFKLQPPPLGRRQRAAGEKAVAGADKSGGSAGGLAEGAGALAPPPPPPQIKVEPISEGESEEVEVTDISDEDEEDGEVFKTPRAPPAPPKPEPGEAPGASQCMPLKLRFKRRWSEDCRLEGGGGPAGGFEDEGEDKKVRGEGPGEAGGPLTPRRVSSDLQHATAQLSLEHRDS
Conditions: protein: recombinant; tags: N-terminal GST; dsDNA, one strand shown. The method in brief: as §1

A further assay addresses T7, ETV3L (Homo sapiens, UniProt Q6ZN32 1-361).
T7 sequence: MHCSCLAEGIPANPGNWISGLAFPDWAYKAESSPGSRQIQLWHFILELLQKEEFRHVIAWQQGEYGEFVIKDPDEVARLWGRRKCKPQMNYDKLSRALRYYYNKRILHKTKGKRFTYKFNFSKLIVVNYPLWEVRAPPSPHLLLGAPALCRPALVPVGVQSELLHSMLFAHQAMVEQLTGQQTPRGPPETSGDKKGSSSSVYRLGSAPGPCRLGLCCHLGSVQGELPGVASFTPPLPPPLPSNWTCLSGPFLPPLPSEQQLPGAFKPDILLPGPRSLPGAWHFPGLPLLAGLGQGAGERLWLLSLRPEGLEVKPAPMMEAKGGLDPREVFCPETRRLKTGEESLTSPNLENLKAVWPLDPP
Conditions: protein: recombinant; tags: N-terminal GST; dsDNA, one strand shown. The method in brief:
as §1

The next assay deals with T8, ETS2 (Homo sapiens, UniProt P15036 1-469).
T8 sequence: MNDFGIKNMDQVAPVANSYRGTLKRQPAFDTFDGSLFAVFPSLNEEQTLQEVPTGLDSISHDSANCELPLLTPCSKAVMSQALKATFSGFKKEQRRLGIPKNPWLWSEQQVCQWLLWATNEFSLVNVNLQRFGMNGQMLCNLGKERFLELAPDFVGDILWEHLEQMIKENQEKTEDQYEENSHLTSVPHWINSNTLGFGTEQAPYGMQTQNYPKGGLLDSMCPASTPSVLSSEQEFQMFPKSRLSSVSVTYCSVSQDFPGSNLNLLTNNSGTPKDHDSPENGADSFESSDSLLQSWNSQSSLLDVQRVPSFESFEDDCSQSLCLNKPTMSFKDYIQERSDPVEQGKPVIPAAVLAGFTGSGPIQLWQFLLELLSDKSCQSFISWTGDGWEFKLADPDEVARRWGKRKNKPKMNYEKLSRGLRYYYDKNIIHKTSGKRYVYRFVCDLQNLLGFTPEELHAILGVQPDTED
The conditions noted are these: protein: recombinant; tags: N-terminal GST; dsDNA, one strand shown. The method, boiled down:
as §1

In another assay the target is T9, SPDEF (Homo sapiens, UniProt O95238 1-335).
T9 sequence: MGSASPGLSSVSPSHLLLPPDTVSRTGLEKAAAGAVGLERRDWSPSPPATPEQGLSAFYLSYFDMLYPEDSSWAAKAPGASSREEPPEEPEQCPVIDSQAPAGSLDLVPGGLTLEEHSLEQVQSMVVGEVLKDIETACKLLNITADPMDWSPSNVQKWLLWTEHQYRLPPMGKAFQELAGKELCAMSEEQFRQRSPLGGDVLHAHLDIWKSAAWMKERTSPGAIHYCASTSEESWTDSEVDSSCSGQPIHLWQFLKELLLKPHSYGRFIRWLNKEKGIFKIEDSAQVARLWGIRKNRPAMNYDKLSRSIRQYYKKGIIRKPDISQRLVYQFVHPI
The conditions noted are these: protein: recombinant; tags: N-terminal GST; dsDNA, one strand shown. The method, boiled down:
as §1

For the next assay, the target named is T10, ETV7 (Homo sapiens, UniProt Q9Y603 1-341).
T10 sequence: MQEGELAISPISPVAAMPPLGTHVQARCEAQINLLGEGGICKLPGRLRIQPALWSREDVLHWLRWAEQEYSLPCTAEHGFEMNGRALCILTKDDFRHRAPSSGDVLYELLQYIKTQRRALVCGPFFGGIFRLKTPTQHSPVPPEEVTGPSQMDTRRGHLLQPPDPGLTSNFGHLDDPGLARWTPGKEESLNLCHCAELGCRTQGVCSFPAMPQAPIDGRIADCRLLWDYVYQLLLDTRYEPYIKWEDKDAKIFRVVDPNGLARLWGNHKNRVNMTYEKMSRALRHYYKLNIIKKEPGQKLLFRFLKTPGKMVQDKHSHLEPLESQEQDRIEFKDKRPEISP
Conditions: protein: recombinant; tags: N-terminal GST; dsDNA, one strand shown. The method, boiled down: as §1

Another assay addresses T11, ELF5 (Homo sapiens, UniProt Q9UKW6-2 1-255).
T11 sequence: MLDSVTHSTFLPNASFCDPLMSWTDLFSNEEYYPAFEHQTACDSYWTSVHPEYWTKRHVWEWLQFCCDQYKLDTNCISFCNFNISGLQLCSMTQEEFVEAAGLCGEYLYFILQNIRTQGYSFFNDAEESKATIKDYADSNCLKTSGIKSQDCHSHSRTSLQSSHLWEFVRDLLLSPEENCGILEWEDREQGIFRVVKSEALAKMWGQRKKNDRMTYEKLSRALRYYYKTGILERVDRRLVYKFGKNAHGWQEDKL
The conditions noted are these: protein: recombinant; tags: N-terminal GST; dsDNA, one strand shown. The method in brief: as §1

A further assay has as its target T12, ETV3 (Homo sapiens, UniProt P41162-2 1-143).
T12 sequence: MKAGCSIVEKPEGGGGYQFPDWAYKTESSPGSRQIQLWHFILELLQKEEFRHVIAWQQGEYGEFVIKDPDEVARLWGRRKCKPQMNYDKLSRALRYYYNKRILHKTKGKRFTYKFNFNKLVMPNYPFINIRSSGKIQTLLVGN
The conditions noted are these: protein: recombinant; tags: N-terminal GST; dsDNA, one strand shown. The method, boiled down:
as §1

The next assay concerns the target ETV6 (Homo sapiens, UniProt P41212 1-452). The conditions noted are these: protein: recombinant; tags: N-terminal GST; dsDNA, one strand shown. The method, boiled down: as §1

Chain of ETV6 (P41212 whole entry): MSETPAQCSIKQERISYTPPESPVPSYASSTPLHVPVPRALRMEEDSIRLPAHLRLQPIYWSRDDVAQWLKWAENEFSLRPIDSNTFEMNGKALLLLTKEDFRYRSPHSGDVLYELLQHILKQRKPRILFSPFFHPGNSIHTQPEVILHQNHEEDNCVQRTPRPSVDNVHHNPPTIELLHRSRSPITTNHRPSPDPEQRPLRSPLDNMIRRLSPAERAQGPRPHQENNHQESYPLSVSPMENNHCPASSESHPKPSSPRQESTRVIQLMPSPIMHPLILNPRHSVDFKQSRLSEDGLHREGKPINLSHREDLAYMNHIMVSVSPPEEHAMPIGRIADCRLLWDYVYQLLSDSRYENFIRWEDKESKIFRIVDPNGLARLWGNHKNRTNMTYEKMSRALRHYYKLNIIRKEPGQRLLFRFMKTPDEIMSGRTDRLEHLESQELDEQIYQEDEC
Chain of ETV1 (P50549 whole entry): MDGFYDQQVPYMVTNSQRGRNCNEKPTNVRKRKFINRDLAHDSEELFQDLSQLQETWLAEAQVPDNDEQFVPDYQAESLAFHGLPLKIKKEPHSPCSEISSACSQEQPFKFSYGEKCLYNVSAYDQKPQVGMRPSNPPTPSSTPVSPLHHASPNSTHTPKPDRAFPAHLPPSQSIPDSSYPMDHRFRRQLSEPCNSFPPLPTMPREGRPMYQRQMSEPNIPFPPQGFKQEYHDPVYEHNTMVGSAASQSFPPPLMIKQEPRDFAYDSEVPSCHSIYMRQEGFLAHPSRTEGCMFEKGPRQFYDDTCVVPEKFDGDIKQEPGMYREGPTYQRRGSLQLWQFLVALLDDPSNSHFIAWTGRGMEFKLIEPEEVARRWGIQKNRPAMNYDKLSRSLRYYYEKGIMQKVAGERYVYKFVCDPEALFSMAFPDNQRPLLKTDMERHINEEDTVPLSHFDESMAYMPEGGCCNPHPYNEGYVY
Chain of HSF1 (Q00613 whole entry): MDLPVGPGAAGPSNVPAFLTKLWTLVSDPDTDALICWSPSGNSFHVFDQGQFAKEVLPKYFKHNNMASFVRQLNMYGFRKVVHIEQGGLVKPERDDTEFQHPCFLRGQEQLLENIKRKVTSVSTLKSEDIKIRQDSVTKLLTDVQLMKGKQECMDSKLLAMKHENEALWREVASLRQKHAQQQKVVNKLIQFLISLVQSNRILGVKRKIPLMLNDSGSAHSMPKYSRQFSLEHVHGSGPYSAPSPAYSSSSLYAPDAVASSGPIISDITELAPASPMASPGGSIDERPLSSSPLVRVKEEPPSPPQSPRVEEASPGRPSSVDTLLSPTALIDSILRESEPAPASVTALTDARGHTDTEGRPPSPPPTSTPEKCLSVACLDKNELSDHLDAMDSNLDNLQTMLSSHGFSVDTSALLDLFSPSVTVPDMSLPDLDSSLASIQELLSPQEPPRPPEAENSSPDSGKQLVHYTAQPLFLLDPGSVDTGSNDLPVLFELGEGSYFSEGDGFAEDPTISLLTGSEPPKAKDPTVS
Chain of ETV5 (P41161 whole entry): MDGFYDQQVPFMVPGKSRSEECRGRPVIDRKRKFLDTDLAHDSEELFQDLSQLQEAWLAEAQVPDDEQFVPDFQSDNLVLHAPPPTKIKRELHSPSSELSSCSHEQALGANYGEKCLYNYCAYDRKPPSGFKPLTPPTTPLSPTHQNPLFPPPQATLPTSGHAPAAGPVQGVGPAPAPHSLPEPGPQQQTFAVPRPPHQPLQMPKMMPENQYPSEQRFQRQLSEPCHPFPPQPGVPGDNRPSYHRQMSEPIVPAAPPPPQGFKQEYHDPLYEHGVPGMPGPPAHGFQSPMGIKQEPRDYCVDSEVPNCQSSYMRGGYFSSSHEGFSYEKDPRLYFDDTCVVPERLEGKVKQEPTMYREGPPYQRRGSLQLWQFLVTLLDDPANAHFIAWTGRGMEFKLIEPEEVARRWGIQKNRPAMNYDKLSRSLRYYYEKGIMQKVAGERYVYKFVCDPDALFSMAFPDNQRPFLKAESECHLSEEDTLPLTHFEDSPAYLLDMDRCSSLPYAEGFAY
Chain of ELF4 (Q99607 whole entry): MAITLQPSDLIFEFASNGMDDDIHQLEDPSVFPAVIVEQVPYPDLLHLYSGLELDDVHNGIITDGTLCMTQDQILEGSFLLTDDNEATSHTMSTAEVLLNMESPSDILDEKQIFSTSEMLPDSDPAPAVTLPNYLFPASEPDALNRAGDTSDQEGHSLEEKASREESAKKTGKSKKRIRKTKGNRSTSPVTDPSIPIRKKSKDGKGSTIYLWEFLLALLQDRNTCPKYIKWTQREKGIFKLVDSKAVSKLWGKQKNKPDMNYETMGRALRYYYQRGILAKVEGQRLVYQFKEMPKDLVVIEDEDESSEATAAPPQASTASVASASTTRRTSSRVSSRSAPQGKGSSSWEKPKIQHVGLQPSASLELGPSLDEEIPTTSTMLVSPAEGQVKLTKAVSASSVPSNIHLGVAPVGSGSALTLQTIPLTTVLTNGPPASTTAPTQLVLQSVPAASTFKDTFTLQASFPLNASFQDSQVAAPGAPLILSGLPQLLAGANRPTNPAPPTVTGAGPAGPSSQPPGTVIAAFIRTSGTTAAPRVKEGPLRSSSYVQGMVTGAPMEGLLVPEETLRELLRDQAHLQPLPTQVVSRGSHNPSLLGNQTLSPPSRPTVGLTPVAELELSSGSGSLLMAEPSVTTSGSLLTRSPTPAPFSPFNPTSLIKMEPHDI
Chain of CRX (O43186 whole entry): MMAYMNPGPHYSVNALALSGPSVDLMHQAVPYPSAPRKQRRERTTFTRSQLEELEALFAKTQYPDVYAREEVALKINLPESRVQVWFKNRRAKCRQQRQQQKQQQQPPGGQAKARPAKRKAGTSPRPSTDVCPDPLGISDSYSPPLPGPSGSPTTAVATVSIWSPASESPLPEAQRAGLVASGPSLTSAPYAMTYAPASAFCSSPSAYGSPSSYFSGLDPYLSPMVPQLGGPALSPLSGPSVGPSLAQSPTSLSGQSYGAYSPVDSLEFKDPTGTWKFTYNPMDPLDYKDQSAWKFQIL

For TATAAA, the binding signal with FEV is 1.16 fold enrichment (6-mer frequency, TF over GST control); in the assay with ETV5 it was 1.18 fold enrichment (6-mer frequency, TF over GST control); with HSF1, 1.47 fold enrichment (6-mer frequency, TF over GST control); with SPIC, 1.26 fold enrichment (6-mer frequency, TF over GST control); in the assay with ELF4 it was 1.23 fold enrichment (6-mer frequency, TF over GST control); in the assay with ELK4, 1.32 fold enrichment (6-mer frequency, TF over GST control). The binding signal in the assay with ETV2 is 1.2 fold enrichment (6-mer frequency, TF over GST control); in the assay with ELF3, 1.33 fold enrichment (6-mer frequency, TF over GST control); with CRX, 1.85 fold enrichment (6-mer frequency, TF over GST control); in the assay with ETV1 it was 1.16 fold enrichment (6-mer frequency, TF over GST control); with ERF, 1.25 fold enrichment (6-mer frequency, TF over GST control); in the assay with ETV3L it was 1.15 fold enrichment (6-mer frequency, TF over GST control). Besides, the binding signal with ETS2 was 1.27 fold enrichment (6-mer frequency, TF over GST control); with SPDEF it was 1.21 fold enrichment (6-mer frequency, TF over GST control); in the assay with ETV7, 1.12 fold enrichment (6-mer frequency, TF over GST control); in the assay with ELF5, 1.24 fold enrichment (6-mer frequency, TF over GST control); with ETV3, 1.24 fold enrichment (6-mer frequency, TF over GST control); with ETV6, 1.21 fold enrichment (6-mer frequency, TF over GST control).
